Laboratory results from PubChem BioAssay (EPA / NIEHS).
The source made the active and inactive calls. The calls were made as follows: active = hit-call score of the fitted dose curve at least 0.9, where 1 is the maximum; inactive = score below 0.9.

The compounds below were run on BCL2L11 (gene 10018) (assay: LTEA_HepaRG_BCL2L11: Life Technologies and Expression Analysis (LTEA) Assay for Bcl-2 (BCL2L11) gene using HepaRG (AID 2283473)). Settings: mRNA level, 48 h; actives raise or lower the signal.
Protocol: LTEA_HepaRG is a cell based, multiplexed-readout assay that uses HepaRG, a human liver cell line, with measurements taken at 48 hours after chemical dosing on a 96-well plate.LTEA_HepaRG_BCL2L11 is one of 102 assay component(s) measured in the LTEA HepaRG cell culture assay. It is a marker of Cell proliferation, survival, death.Data from the assay component LTEA_HepaRG_BCL2L11 was analyzed into 1 endpoint. This assay endpoint, LTEA_HepaRG_BCL2L11, was analyzed with bidirectional fitting relative to DMSO as the negative control and baseline of activity. Using a type of inducible reporter, measures of mRNA induction for gain or loss-of-signal activity can be used to understand regulation of transcription factor activity. To generalize the intended target to other relatable targets, this assay endpoint is annotated to the cell cycle intended target family, where the subfamily is Cell proliferation, survival, death.
A total of 1060 chemcials from the ToxCast library were tested in eight-point concentration-response experiments. Cell culture and cytotoxicity assays were conducted at Thermo Fisher Scientific's Custom Services facility (Madison, WI). A single lot of human HepaRG cells (Thermo Fisher Scientific, Frederick, MD) was used for the cell culture experiments. 96-well format collagen type I coated plates of human HepaRG cells were prepared using established methods. Briefly, cryopreserved HepaRG cells were thawed, plated at a density of approximately 100,000 cells/well in HepaRG Thaw, Plate, and General Purpose media (HPRG770, Thermo Fisher Scientific), and incubated for 48 hours. 0.5% DMSO was selected as vehicle control to balance the requisite need of DMSO in HepaRG cultures to maintain differentiation (for example, baseline metabolism, proportions of hepatocytes vs. cholangiocytes), while enabling further hepatic receptor pathway activation (for example, PXR and CAR) in response to chemical exposure. 48 hours after plating, the culture medium was replaced with HepaRG Serum-Free Incudtion Media. Cells were exposed to each test chemical in duplicate and maintained in CO2 incubators for another 48 hours. Chemical plates were thawed to room temperature and 200x concentrations of treatment groups were prepared. 8-point conentration-reponse curves were made with the highest exposure at 100 uM, followed by half-log dilutions, all in 0.5% DMSO. Each test plate contained variouse controls, induction positive controls (1mM phenobarbital), cytotoxicity positive controls ([…] aflatoxin B1), vehicle controls (0.5% DMSO), and total lysis controls (0.5% DMSO). Cell morphology images were taken using an Essen IncuCyte FLR automated microscope, with six 96-well plates imaged in about 24 minutes. Images were captured and exported and JPEG files. Spent culture media was transfered to black-well plates for the LDH assay, and remaining media was sorted at -80 C for later use. Cells were treated with RLT buffer and frozen until shipped for gene expression analysis. Total RNA was isolated from the cell suspension in 75 uL of Buffer RLT (Qiagen, Germantown, MD 20874) by Quintiles/Expression Analysis (Durham, NC) using a custom isolation procedure. Total RNA from each plate well was transferred to a preamplification plate. Fluidigm's 96.96 Dynamic ArrayTM (Fluidigm, Amsterdam, the Netherlands) technology was used for gene expression analyses by quantitative reverse transcription polymerase chain reaction (qRT-PCR, performed by Quintiles/Expression Analysis, Durham, NC)89. Standard TaqManTM Assays (Applied Biosystems/ThermoFisher Scientific, Foster City, CA) were used to assess the expression of 93 genes selected based on their selectivity and sensitivity to important hepatic receptors known to be modulated by environmental chemicals; importance in human hepatocyte functionality; and hepatotoxicity. […]

outcome, inactive:
O=c1[nH]c2ccc(S(=O)CCN3CCC(Cc4ccc(F)cc4)CC3)cc2o1 (stereo not given), CCOCCO, Cn1c(=O)c2c(ncn2C)n(C)c1=O, CC(C)c1cccc(C(C)C)c1N1C(=O)c2ccc(O)cc2C1=O, O=C(O)c1cccc(N(Cc2cccnc2)c2ccc(OC(F)F)c(OC(F)F)c2)c1, Cn1c(=O)cc(Oc2ccc(F)cc2F)c2cnc(NCC(C)(C)O)nc21, CC(C)CCCCCCCOC(=O)CCCCC(=O)OCCCCCCCC(C)C, CCCCCCCCCCCCCCCO, COCCOCCOCCOC, Fc1ccccc1[C@@H](F)COC1CCC(Nc2ncnc3[nH]ncc23)CC1 (stereo not given in full), CC1=CC(=O)CC(C)(C)C1, CCCCCCCCCCCCc1ccccc1, CC(C)=CCC/C(C)=C/CO, CC[C@H]1OC(=O)[C@H](C)[C@@H](O[C@H]2C[C@@](C)(OC)[C@@H](O)[C@H](C)O2)[C@H](C)[C@@H](O[C@@H]2O[C@H](C)C[C@H](N(C)C)[C@H]2O)[C@](C)(O)C[C@@H](C)C(=O)[C@H](C)[C@@H](O)[C@]1(C)O, Oc1ccc2c(c1)-c1ccccc1C2, C[C@](N)(Cc1ccc(O)c(O)c1)C(=O)O, CC(C)(O)c1coc(S(=O)(=O)NC(=O)Nc2c3c(cc4c2CCC4)CCC3)c1, CNS(=O)(=O)c1cc(C(=O)N2CCC(CCN3C4CCC3CC(n3c(C)nc5ccccc53)C4)(c3cccc(F)c3)CC2)c(Cl)cc1F (stereo not given), CC(=O)OCCC(C)C, CCCCCCCCO, O=c1n(CC2CO2)c(=O)n(CC2CO2)c(=O)n1CC1CO1 (stereo not given), CC1(C)C(=O)N(Br)C(=O)N1Br, CCCCC(CC)COC(=O)CCCCCCCCC(=O)OCC(CC)CCCC (stereo not given), O=C1OC(=O)C2C3C=CC(C3)C12 (stereo not given), CCCCC(CC)COC(=O)c1ccc(C(=O)OCC(CC)CCCC)cc1 (stereo not given), CCN(C(=O)c1cc(C)cc(OC[C@H](C)Nc2ccncc2)c1)C(C)C, CN(C)c1ccc(Cc2ccc(N(C)C)cc2)cc1, O=C1CCC(N2C(=O)c3ccccc3C2=O)C(=O)N1 (stereo not given), COc1cccc(-c2ccc(/C=C\CN3CCCCCC3)cc2Cl)c1, CC(=O)OC[C@H]1O[C@@](COC(C)=O)(O[C@H]2O[C@H](COC(C)=O)[C@@H](OC(C)=O)[C@H](OC(C)=O)[C@H]2OC(C)=O)[C@@H](OC(C)=O)[C@@H]1OC(C)=O, CCNc1ccccc1, COc1ccc(/C=C/S(=O)(=O)NC(=O)c2ccc(C)cc2Cl)cc1, On1ccccc1=S, CC/C(=C\C(=N/O)C(N)=O)C(C)[N+](=O)[O-] (stereo not given), Cc1c(-c2cccnc2)c2ccccc2n1CCCCC(=O)O

AC50, active:
O=P(OC(CCl)CCl)(OC(CCl)CCl)OC(CCl)CCl 83.8 µM, O=C(CCCCCCCCc1cccnc1)N1CCC(C=C(c2ccccc2)c2ccccc2)CC1 27.3 µM, Cn1cnc([N+](=O)[O-])c1Sc1ncnc2nc[nH]c12 7.34 µM, CC[C@H]1CC[C@H](NCc2cc3c(cc2OC)[C@H]2C[C@H]2C(=O)N3C)[C@H](c2ccccc2)N1 31.7 µM, CCc1cc(SCc2sc(-c3ccc(C(F)(F)F)cc3)nc2CN2CCN(c3ccc(OC)cc3)CC2)ccc1OCC(=O)O 89.4 µM
